Experimental data as given in PubChem BioAssay (EPA / NIEHS).
Where “and” joins values, the source holds several entries; their conditions need not be identical. Identical values can stand only once. Results filed as inconclusive are left out. Some structures have more than one record in an assay (separate samples or runs), and their calls can disagree. Calls of active or inactive are those of the source. The calls were made as follows, unless noted: active = hit-call score of the fitted dose curve at least 0.9, where 1 is the maximum; inconclusive = response in the unintended direction; inactive = score below 0.9.

Tests used:
[1] = target: rat Androgen Receptor (AR), Ar (gene 24208) (UniProt P15207); assay: NVS_NR_rAR: NovaScreen (NVS) Nuclear Receptor Binding Assay for rat Androgen Receptor (AR) (AID 2283366)
Sequence of rat Androgen Receptor (AR), Ar (gene 24208) (P15207 whole entry, looked up): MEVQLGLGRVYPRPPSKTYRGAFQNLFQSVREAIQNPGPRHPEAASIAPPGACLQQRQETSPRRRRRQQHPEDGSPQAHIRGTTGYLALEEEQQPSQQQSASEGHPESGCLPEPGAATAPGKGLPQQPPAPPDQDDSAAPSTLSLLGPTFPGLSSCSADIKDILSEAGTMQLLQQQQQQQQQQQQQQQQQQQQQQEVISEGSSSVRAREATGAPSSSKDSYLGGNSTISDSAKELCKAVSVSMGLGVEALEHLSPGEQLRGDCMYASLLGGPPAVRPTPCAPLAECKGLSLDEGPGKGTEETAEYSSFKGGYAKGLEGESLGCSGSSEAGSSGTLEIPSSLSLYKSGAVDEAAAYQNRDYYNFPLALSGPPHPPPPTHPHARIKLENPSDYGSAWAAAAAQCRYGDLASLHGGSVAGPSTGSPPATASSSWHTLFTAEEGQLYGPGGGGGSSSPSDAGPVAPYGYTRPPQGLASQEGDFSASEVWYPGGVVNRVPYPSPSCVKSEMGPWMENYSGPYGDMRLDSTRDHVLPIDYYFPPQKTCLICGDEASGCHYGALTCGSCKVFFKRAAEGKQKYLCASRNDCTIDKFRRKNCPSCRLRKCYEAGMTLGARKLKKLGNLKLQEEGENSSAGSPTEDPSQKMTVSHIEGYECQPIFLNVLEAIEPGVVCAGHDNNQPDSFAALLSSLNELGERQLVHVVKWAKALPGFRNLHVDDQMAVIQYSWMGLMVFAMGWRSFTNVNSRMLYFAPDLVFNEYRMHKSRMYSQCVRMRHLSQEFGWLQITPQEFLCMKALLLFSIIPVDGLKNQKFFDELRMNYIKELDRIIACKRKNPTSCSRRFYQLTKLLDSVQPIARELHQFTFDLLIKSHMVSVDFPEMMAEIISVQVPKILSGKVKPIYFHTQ
Method in brief: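 Actives from a duplicate single-concentration (25 uM) primary run went on to concentration series. Displacement of radioligand was counted by filtration and scintillation, 18 h post-dose, using prostate extracts from testosterone-pretreated rats, with DMSO as baseline.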

[2] = target: human Adenosine Transporter (Adot), SLC29A1 (gene 2030) (UniProt Q99808); assay: NVS_TR_hAdoT: NovaScreen (NVS) Transporter Assay for human Adenosine Transporter (Adot) (AID 2283368)
Sequence of human Adenosine Transporter (Adot), SLC29A1 (gene 2030) (Q99808 whole entry, looked up): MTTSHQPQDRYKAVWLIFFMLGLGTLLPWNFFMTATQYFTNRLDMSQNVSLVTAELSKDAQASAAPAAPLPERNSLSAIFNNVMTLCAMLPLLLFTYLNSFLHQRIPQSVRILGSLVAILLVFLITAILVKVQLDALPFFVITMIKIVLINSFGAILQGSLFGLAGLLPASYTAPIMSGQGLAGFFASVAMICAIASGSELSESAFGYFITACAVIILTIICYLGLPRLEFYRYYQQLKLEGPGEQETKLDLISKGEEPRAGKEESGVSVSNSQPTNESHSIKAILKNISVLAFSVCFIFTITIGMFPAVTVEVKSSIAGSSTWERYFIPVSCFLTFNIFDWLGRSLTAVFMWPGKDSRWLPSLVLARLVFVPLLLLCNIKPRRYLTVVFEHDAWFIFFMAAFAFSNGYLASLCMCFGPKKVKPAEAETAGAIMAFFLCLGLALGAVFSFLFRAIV
Method in brief: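 Binding displacement on U937 extracted protein, read 1 h post-dose by filtration and scintillation counting. Primary duplicate test at 25 uM, then singleton concentration series with 50 uM top; DMSO baseline.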

[3] = tested on: rat Norepinephrine Transporter (NET), gene 83511; assay: NVS_TR_rNET: NovaScreen (NVS) Transporter Assay for rat Norepinephrine Transporter (NET) (AID 2283373)
Method in brief: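 Competitive radioligand displacement at the rat NET using forebrain membrane preparations, 1 h incubation, filter-based scintillation readout. Primary testing in duplicate at a single 25 uM concentration; confirmed actives retested across concentrations.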

[4] = target: Estrogen receptor beta (Homo sapiens) (UniProt Q92731); assay: OT_ER_ERbERb_1440: Odyssey Thera (OT) 24-hour HEK293T Protein-Complementation Assay for Estrogen Receptor-beta/-beta Homodimer (AID 2283380);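 also: fluorescence gain from ER beta LBD homodimer complementation read by laser scanning cytometry; scored as signal increase over DMSO baseline for both agonists and antagonists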
Sequence of Estrogen receptor beta (Homo sapiens) (Q92731 whole entry, looked up, the tested form may be a part): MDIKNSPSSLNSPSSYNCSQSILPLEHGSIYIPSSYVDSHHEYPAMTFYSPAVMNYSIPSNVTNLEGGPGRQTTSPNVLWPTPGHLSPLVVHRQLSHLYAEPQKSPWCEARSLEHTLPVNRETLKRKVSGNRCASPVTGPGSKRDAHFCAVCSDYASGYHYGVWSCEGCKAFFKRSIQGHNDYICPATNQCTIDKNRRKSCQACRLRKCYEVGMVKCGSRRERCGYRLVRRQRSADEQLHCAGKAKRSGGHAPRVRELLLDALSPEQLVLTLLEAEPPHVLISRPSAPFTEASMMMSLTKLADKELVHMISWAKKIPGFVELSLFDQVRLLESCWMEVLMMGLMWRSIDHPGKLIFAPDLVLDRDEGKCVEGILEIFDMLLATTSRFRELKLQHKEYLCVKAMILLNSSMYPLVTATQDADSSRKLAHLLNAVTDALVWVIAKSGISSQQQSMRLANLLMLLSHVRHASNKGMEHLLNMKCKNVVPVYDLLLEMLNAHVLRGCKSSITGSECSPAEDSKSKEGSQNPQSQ
Method in brief: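 Fluorescence increase, nuclear for agonists or whole-cell for antagonists, relative to DMSO vehicle, quantified by laser scanning cytometer after fixation and Draq5 staining. Readout from 24 h treatment of HEK293T cells carrying complementation-paired ER beta LBD (aa 310-547).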

[5] = target: Estrogen receptor (Homo sapiens) (UniProt P03372); assay: OT_ERa_GFPERaERE_0480: Odyssey Thera (OT) 8-hour HeLa Transcription Induction Assay for Estrogen Receptor (AID 2283381; active = hit-call score of the fitted dose curve at least 0.9, where 1 is the maximum; inactive = score below 0.9)
Sequence of Estrogen receptor (Homo sapiens) (P03372 whole entry, looked up): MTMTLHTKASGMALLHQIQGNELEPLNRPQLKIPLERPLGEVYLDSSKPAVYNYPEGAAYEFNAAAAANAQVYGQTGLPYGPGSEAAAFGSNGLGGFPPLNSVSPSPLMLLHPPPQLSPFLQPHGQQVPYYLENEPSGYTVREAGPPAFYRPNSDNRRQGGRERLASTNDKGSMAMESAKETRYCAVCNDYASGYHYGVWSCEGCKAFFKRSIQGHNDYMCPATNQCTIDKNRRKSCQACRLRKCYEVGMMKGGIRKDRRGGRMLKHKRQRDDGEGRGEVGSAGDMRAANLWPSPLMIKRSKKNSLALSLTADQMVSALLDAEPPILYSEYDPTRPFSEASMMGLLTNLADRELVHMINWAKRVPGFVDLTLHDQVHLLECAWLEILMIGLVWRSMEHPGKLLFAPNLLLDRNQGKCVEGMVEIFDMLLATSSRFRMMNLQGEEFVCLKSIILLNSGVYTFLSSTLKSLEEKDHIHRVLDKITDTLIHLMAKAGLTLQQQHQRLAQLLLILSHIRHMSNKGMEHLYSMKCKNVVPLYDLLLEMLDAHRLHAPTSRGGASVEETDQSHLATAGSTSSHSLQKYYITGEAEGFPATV
Method in brief: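 GFP-ERE reporter, HeLa, 8 h exposure. Readout: fluorescence microscopy, high-content image analysis. Fit direction positive vs DMSO negative control.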

[6] = target: Estrogen receptor (Homo sapiens) (UniProt P03372); assay: OT_ERa_GFPERaERE_0120: Odyssey Thera (OT) 2-hour HeLa Transcription Induction Assay for Estrogen Receptor (AID 2283382)
Method in brief: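 Fluorescence microscopy read-out: inducible fluorescent protein reporter in HeLa cells, imaged 2 h post-dose. Signal increase over DMSO negative control fitted as single primary endpoint via high content image analysis.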

[7] = target: Bile acid receptor (Homo sapiens) (UniProt Q96RI1); assay: OT_FXR_FXRSRC1_1440: Odyssey Thera (OT) 24-hour HEK293T Protein-Complementation Assay for Farnesoid X receptor/SRC-1 Co-activator (AID 2283384)
Sequence of Bile acid receptor (Homo sapiens) (Q96RI1 whole entry, looked up, the tested form may be a part): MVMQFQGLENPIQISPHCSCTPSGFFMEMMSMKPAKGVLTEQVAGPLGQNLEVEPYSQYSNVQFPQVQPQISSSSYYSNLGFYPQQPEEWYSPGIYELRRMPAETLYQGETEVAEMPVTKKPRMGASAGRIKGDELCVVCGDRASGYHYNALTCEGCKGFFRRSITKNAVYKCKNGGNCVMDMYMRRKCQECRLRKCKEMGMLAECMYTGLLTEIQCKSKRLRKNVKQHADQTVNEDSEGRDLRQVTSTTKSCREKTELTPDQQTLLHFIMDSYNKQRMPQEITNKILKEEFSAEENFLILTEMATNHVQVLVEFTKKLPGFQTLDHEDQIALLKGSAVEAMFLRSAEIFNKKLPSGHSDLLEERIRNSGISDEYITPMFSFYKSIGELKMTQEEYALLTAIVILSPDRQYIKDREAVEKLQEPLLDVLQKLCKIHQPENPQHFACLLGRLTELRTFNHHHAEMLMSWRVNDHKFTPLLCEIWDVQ
Method in brief: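 Fluorescence readout, 24 h post-dose, HEK293T; FXR and SRC-1 fused to complementary reporter fragments, association reconstitutes signal. Positive-direction fit vs DMSO baseline.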

[8] = target: Retinoic acid receptor RXR-alpha (Homo sapiens) (UniProt P19793); assay: OT_NURR1_NURR1RXRa_0480: Odyssey Thera (OT) 8-hour HEK293T Protein Complementation Assay for Nurr1/retinoid X receptor (RXR) (AID 2283385)
Sequence of Retinoic acid receptor RXR-alpha (Homo sapiens) (P19793 whole entry, looked up, the tested form may be a part): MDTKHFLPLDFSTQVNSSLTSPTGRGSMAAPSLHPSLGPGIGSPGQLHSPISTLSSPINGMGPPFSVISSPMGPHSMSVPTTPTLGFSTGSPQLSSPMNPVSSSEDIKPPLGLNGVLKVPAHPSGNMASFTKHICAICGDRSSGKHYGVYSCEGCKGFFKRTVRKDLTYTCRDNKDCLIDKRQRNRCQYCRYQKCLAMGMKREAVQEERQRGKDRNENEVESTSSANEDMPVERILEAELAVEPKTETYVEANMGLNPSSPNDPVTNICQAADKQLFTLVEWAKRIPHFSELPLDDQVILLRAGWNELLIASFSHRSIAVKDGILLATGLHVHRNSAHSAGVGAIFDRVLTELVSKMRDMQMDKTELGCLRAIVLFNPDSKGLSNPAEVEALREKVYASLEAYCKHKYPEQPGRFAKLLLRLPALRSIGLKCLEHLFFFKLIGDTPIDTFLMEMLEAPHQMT
Method in brief: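 Read-out: fluorescence from protein-fragment complementation between Nurr1 and RXRα in human HEK293T cells, 8 h after dosing. DMSO served as negative control; increased signal counted as activity.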

[9] = target: Retinoic acid receptor RXR-alpha (Homo sapiens) (UniProt P19793); assay: OT_NURR1_NURR1RXRa_1440: Odyssey Thera (OT) 24-hour HEK293T Protein Complementation Assay for Nurr1/retinoid X receptor (RXR) (AID 2283386)
Method in brief: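 Fluorescence PCA read-out; HEK293T; 24 h post-dose; bait/prey fused to reporter fragments; gain-of-signal fit vs DMSO negative control.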

[10] = target: mouse Estrogen Receptor alpha (Era), Esr1 (gene 13982) (UniProt P19785); assay: NVS_NR_mERa: NovaScreen (NVS) Nuclear Receptor Binding Assay for mouse Estrogen Receptor alpha (Era) (AID 2283378);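 also: hit means loss of bound radioligand signal relative to DMSO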
Sequence of mouse Estrogen Receptor alpha (Era), Esr1 (gene 13982) (P19785 whole entry, looked up): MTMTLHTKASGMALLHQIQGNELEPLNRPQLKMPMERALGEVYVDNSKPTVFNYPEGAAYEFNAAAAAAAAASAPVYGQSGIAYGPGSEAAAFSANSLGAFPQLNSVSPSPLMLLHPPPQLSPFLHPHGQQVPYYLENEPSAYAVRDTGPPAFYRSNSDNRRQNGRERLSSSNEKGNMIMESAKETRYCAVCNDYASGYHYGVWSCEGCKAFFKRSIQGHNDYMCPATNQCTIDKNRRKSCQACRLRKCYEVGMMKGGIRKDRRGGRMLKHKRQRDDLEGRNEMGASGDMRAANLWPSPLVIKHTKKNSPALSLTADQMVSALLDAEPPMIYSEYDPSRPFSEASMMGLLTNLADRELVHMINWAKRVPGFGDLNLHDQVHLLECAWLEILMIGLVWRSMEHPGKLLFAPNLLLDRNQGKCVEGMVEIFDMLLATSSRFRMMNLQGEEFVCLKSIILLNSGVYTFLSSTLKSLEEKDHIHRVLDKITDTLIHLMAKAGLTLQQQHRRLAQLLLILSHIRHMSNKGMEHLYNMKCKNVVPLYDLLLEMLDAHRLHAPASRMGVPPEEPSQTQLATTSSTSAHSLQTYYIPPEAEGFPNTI
Method in brief: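 Measurements come from scintillation counting after filtration, taken 18 hours after chemicals were added to a cell-free mouse Era preparation with radioligand. Screening was duplicate at 25 uM, with concurrent positive and negative controls and confirmatory concentration series for actives.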

[11] = target: Agonist Androgen Response Element (ARE), AR (gene 367) (UniProt P10275); assay: OT_AR_ARELUC_AG_1440: Odyssey Thera (OT) 24-hour CHO-K1 Luciferase Assay for Agonist Androgen Response Element (ARE) (AID 2283379)
Sequence of Agonist Androgen Response Element (ARE), AR (gene 367) (P10275 whole entry, looked up): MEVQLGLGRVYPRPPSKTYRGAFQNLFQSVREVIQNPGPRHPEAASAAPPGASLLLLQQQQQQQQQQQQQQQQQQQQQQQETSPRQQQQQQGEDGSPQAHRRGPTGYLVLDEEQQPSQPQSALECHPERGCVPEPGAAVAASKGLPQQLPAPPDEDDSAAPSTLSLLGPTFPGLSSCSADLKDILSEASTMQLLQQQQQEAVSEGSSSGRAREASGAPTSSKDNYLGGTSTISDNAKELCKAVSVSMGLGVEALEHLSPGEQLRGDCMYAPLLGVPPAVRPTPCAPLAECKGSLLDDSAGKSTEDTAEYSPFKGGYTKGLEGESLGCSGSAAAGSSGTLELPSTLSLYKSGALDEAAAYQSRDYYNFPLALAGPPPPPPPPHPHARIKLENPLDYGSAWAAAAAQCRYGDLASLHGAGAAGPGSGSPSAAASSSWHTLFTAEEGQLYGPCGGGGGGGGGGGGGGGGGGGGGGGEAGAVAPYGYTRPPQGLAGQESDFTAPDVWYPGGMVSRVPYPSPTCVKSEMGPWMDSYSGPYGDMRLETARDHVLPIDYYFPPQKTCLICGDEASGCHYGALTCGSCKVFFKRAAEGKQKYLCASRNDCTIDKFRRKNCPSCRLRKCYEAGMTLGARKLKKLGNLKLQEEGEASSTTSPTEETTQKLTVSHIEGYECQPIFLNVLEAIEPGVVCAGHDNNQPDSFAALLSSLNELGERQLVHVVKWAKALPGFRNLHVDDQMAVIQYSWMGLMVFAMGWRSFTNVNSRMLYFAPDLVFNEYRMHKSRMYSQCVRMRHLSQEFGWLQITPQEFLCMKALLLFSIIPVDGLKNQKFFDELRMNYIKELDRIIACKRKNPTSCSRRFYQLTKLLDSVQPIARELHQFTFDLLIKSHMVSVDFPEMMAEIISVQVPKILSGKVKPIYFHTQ
Method in brief: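 Readout: luciferase bioluminescence from CHO-K1 ARE-luc cells, measured 24 h post-dosing; agonism = increased mean luminescence vs DMSO controls, fitted in positive direction.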

[12] = target: Bile acid receptor (Homo sapiens) (UniProt Q96RI1); assay: OT_FXR_FXRSRC1_0480: Odyssey Thera (OT) 8-hour HEK293T Protein-Complementation Assay for Farnesoid X receptor/SRC-1 Co-activator (AID 2283383)
Method in brief: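 Fluorescence intensity read-out, 8 h post-dose, HEK293T protein-fragment complementation; FXR bait and SRC-1 prey each linked to reporter fragments. Activity scored as signal increase over DMSO negative control.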

Measured: AC50

CCC(=O)O[C@H]1CC[C@H]2[C@@H]3CCC4=CC(=O)CC[C@]4(C)[C@H]3CC[C@]12C
active: [1] 1.53 µM [middle of 4 runs]

Oc1ccc(C(c2ccc(O)cc2)(C(F)(F)F)C(F)(F)F)cc1
active: [2] 25 µM

Nc1ccc(-c2ccc(N)cc2)cc1
active: [3] 14.3 µM

CCC(C)(c1ccc(O)cc1)c1ccc(O)cc1
inactive: [3]

CCC(C)c1cc([N+](=O)[O-])cc([N+](=O)[O-])c1O (stereo not drawn)
inactive: [4] | [5] | [6] | [7] | [8] | [9]

Clc1ccc(Cl)cc1
inactive: [4] | [5] | [6] | [8]

CCCCCCCCCc1ccc(O)cc1
active: [4] 12.5 µM and 12.1 µM | [8] 50 µM | [9] 79.1 µM and 85.9 µM
inactive: [10] | [5] | [6] | [8]

CN(C)CCO
inactive: [4] | [5] | [6] | [8] | [9]

CCOP(=S)(OCC)SCSC(C)(C)C
inactive: [5] | [6] | [8] | [9]

Cc1cccc([N+](=O)[O-])c1
inactive: [5] | [6]

NS(=O)(=O)C(F)(F)C(F)(F)C(F)(F)C(F)(F)C(F)(F)C(F)(F)C(F)(F)C(F)(F)F
inactive: [10] | [11] | [4] | [8] | [9]
active: [5] 42 µM | [6] 23.7 µM | [12] 79.1 µM | [7] 84.4 µM | [8] 83.3 µM

CN(C)c1nc(=O)n(C2CCCCC2)c(=O)n1C
inactive: [4] | [5] | [6] | [12] | [7] | [8] | [9]

C=CC(=O)NCNC(=O)C=C
inactive: [10] | [4] | [5] | [6] | [8] | [9]

C=CC(N)=O
inactive: [5] | [6] | [8] | [9]

Cc1ccccc1[N+](=O)[O-]
inactive: [4] | [5] | [6] | [8] | [9]

CCSC(=O)N(CC)C1CCCCC1
inactive: [5] | [6] | [12] | [7] | [8]

CCNc1nc(NC(C)C)nc(SC)n1
inactive: [11] | [4] | [9]

Cc1ccccc1O
inactive: [4] | [5] | [6] | [8] | [9]

Cc1cccc(C)c1N
inactive: [4] | [5] | [6] | [12] | [7] | [9]

O=S(=O)(O)C(F)(F)C(F)(F)C(F)(F)C(F)(F)F
inactive: [4] | [5] | [6] | [8] | [9]

ClC1=C(Cl)[C@]2(Cl)[C@@H]3[C@@H](Cl)[C@H]4O[C@H]4[C@@H]3C1(Cl)C2(Cl)Cl
inactive: [5] | [6] | [8] | [9]
active: [4] 14.4 µM | [8] 79.6 µM | [9] 86 µM

c1cc2ccc3cccc4ccc(c1)c2c34
inactive: [11] | [5] | [6] | [12] | [7] | [8] | [9]

CCC(C)(CC)c1cc(NC(=O)c2c(OC)cccc2OC)on1
inactive: [4] | [8] | [9]

O=C(NC(=O)c1c(F)cccc1F)Nc1cc(Cl)c(OC(F)(F)C(F)F)c(Cl)c1
inactive: [11] | [4] | [5] | [6] | [8] | [9]

Clc1ccc(C(Cl)(Cl)Cl)cc1
inactive: [5] | [6] | [12] | [7] | [8] | [9]

Clc1ccc(C(c2ccccc2Cl)C(Cl)(Cl)Cl)cc1 (stereo not drawn)
active: [10] 51.7 nM | [4] 2.14 µM and 2.1 µM and 2.35 µM | [8] 54.9 µM and 58.4 µM and 63.9 µM | [9] 59.9 µM
inactive: [10] | [9]

O=C(NC(=O)c1cc(F)c(F)cc1Cl)Nc1cc(F)ccc1N1CCC(C(=O)O)CC1
inactive: [5] | [6] | [8] | [9]

CCOCCOC(C)=O
inactive: [10] | [5] | [6] | [8]

C1CC2OC2CC1C1CO1 (stereo not drawn)
inactive: [4] | [5] | [6] | [12] | [7] | [8] | [9]

CCCCCCCCOC(=O)c1ccccc1C(=O)OCCCCCCCC
inactive: [10] | [4] | [5] | [6] | [12] | [7] | [8] | [9]

CO/C=C(/C(=O)OC)c1ccccc1COc1cccc(C(F)(F)F)n1
active: [12] 9.85 µM | [7] 3.27 µM | [8] 50 µM
inactive: [4] | [5] | [6] | [8] | [9]

CC(c1ccc(O)cc1)(c1ccc(O)cc1)c1ccc(O)cc1
inactive: [8]
active: [10] 768 nM | [5] 3.62 µM | [6] 2.96 µM

ClC1=C(Cl)[C@]2(Cl)[C@@H]3[C@H]4C[C@H]([C@@H]5O[C@H]45)[C@@H]3[C@@]1(Cl)C2(Cl)Cl
inactive: [10] | [5] | [8] | [9]

N#Cc1ccc(N(CC(N)=O)CC(F)(F)F)cc1C(F)(F)F
inactive: [4] | [5] | [6] | [12]

O=C(O)C(F)(F)C(F)(F)C(F)(F)C(F)(F)C(F)(F)F
inactive: [4] | [5] | [6] | [8] | [9]

Sc1ccccc1
inactive: [5] | [6]

O=S(=O)(O)C(F)(F)C(F)(F)C(F)(F)C(F)(F)C(F)(F)C(F)(F)F
inactive: [5] | [6] | [7] | [8] | [9]
